Screens as filed in PubChem.
MEKK2 WT-MEK5 = raises or lowers MEK5 binding to wildtype human MEKK2 PB1 domain | Q9Y2U5 | bead flow cytometry, Alexa488-MEK5 binding to MEKK2 WT; actives lie on both sides | binding response (% of control), % at 10 µM | actives 1.1% (n = 290,000); in the data active = binding response below about 67% or above about 130%
Arbovirus anti = arbovirus infection inhibition; arbovirus infection cell-based antiviral screen; inhibition, % at 10 µM; actives 0.37% (n = 200,000); in the data active = inhibition above about 30%
Pf gamet viab = inhibitors of late stage P. falciparum gametocyte viability. inhibition, % at 10.9 µM. actives 0.065% (n = 150,000). P. falciparum stage V gametocytes, ATP luminescence, 24 h;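 active = inhibition above the mean plus 3 SD of compounds within the control limits, set per campaign, cut at about 38% in these data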;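 also: 0% = DMSO wells and 100% = medium only without gametocytes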
MEKK2mut PB1 HTS = signal of MEK5 binding to mutant human MEKK2 PB1 domain. actives 0.35% (n = 290,000). percent response, % at 10 µM. bead flow cytometry, Alexa488-MEK5 binding to MEKK2 mutant; in the data active = percent response above about 24%, passing the limit was not always enough
MEKK3 PB1 HTS = modulators (inhibitors or enhancers) of MEK5 binding to human MEKK3 PB1 domain; AID 1529; bead-based flow cytometry, Alexa488-MEK5 binding to MEKK3; actives lie on both sides; 0 = blocked by unlabeled MEK5, 100 = vehicle; binding response (% of control), % at 10 µM; actives 1.4% (n = 290,000); Q99759;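 active = binding response more than 3 SD above or below the average of its plate-row segment, actives on both sides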;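 also: Alexa488 bead fluorescence after subtracting the streptavidin-only scavenger bead signal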
Target sequence (Q99759 whole entry, looked up, the tested form may be a part): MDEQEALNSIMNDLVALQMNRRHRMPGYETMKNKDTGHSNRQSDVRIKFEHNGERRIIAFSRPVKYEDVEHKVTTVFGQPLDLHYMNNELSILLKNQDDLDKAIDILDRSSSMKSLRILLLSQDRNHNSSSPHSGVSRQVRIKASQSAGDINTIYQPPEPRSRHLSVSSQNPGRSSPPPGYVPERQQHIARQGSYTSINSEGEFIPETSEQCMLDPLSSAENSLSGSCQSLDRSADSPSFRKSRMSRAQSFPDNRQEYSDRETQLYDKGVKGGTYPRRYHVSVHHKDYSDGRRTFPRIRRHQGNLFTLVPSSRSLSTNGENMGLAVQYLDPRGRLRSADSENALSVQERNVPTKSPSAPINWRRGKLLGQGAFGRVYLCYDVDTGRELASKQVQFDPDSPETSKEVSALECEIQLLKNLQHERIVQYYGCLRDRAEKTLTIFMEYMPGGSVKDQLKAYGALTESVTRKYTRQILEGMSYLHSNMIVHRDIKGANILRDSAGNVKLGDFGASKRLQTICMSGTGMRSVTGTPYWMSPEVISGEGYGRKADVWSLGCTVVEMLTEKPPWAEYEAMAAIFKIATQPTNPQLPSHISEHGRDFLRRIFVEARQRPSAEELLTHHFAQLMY
MEKK2wt confirm = raises or lowers MEK5 binding to wildtype human MEKK2, retest; actives 2.4% (n = 5,900); bead flow cytometry, Alexa488-MEK5 binding to MEKK2 WT; actives lie on both sides; binding response (% of control), % at 10 µM; shares compounds with MEKK3 PB1 HTS; AID 1892; in the data active = binding response below about 16% or above about 210%; inactive = in between
MEKK2mut confirm = signal of MEK5 binding to mutant human MEKK2, retest; shares compounds with MEKK3 PB1 HTS; bead flow cytometry, Alexa488-MEK5 binding to MEKK2 mutant; percent response, % at 10 µM; actives 2% (n = 5,900); AID 1893; in the data active = percent response mostly above about 71%, no sharp cut-off; inactive = mostly below about 38%;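 also: higher means compound restores mutant binding toward wildtype level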
MEKK3-MEK5 inh = confirmation of inhibitors of MEK5 binding to human MEKK3; actives 1.8% (n = 5,900); bead flow cytometry, Alexa488-MEK5 binding to MEKK3; hits give low values; shares compounds with MEKK3 PB1 HTS; binding response (% of control), % at 10 µM;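 active = binding response below 72% of control, or above a set upper limit, though filed actives all read lower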;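 also: 100% = DMSO only wells and 0% = binding blocked by excess unlabeled MEK5; lower values mean stronger disruption of MEK5 binding to MEKK3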
* = called active by the depositor; · = no result shown; [ ] = dose if it differs, or a comment. Only some compounds are listed: those with a hit (about 2.4% of all), similar ones and a draw of the others.

SMILES | MEKK2 WT-MEK5 | Arbovirus anti | Pf gamet viab | MEKK2mut PB1 HTS | MEKK3 PB1 HTS | MEKK2wt confirm | MEKK2mut confirm | MEKK3-MEK5 inh
CC1(C)Cc2c(c(N3CCOCC3)nc3sc(-c4ccc(C(=O)O)o4)c(N)c23)CO1 | -5.0* | -6 | -3 | 62* | 80 | 89 | -2 | 93
COCCNC(=O)c1cc2c(=O)n(C)c3ccccc3c2n1C | 101 | -3 | · | 2 | 101 | · | · | ·
O=C(OCc1nnc(-c2ccc(Cl)cc2)o1)c1ccncc1 | 90 | 0 | · | -2 | 97 | · | · | ·
Cn1c(=O)oc2cc(S(=O)(=O)N3CCN(c4ccccn4)CC3)ccc21 | 64 | -1 | · | -9 | 50*[inhibitor] | 108 | 13 | 111
CC1(C)OC(=O)C=C[C@]2(C)[C@H]3CC[C@@]4(C)[C@H](C(=O)O)OC(=O)[C@H]5O[C@]54[C@]3(C)C(=O)C[C@@H]12 | · | · | -19 | · | · | · | · | ·
CCOC(=O)c1c(C)[nH]c2cc(Br)c(O)cc12 | 2.0*[inhibitor] | -6 | -32 | 5 | 2.0*[inhibitor] | 102 | 4 | 106
COc1ccc(NC(=O)CSc2ncccc2C(=O)OC(C)C)cc1OC | 104 | 7 | 6 | 5 | 100 | · | · | ·
COCCNC(=O)C1CC(c2ccc(C(F)(F)F)cc2)=NO1 (centres undefined) | 102 | · | · | 2 | 96 | · | · | ·
CC(C)n1nc(C(=O)Nc2cccc(S(=O)(=O)NCc3ccco3)c2)c2ccccc2c1=O | 121 | · | 17 | 20 | 118 | · | · | ·
O=C(NCc1ccccc1)c1ccc(N2C(=O)C3CCCCC3C2=O)cc1 (centres undefined) | 105 | 3 | -2 | 1 | 142* | 104 | 5 | 106
COc1ccc(CNCC(O)(c2ccc(Cl)cc2)c2ccc(Cl)cc2)cc1 | 154* | -37 | -8 | 10 | 105 | 167 | 26 | 106
CCCN1C(=O)SC(CC(=O)Nc2ccc(Br)cc2)C1=O (centres undefined) | 3.0*[inhibitor] | -3 | -10 | -24 | 2.0*[inhibitor] | 100 | -4 | 101
CCCCCCCCCCCCCCCC[n+]1cccc2ccccc21 | 157* | -46 | 0 | 9 | 133* | 252* | 165* | 112
COc1cc(/C=C(/C#N)c2nc3ccccc3c(=O)[nH]2)ccc1O | 104 | -12 | 11 | 1 | 140* | 99 | -4 | 101
CN(C)CCCN(C(=O)COc1ccccc1)c1nc2c(F)cccc2s1 | 124 | 2 | -10 | 0 | 109 | · | · | ·
CC(=O)c1ccc(OCCCC(=O)OCc2nnc(-c3ccc(Cl)cc3)o2)cc1 | 99 | 2 | -33 | -2 | 102 | · | · | ·
O=C(Nc1ccc(-n2cccn2)cc1)C1CCN(Cc2ccccn2)CC1 | 104 | · | · | 4 | 101 | · | · | ·
CCn1ccnc1CN(C)Cc1cn(-c2ccc(C)cc2)nc1-c1cccc(C)c1 | 138* | -39 | -11 | -3 | 107 | 124 | 11 | 103
Cn1c(=O)cc(OCCCC(=O)NCc2cccnc2)c2ccccc21 | 51 | -10 | -4 | -16 | 48*[inhibitor] | 100 | -3 | 99
C=CCOc1ccc2ccccc2c1/C=N/O | 103 | 9 | · | 5 | 109 | · | · | ·
Cc1cc(Cl)ccc1NC(=S)NCC(C)C | 111 | 2 | -56 | 0 | 138* | 103 | 8 | 103
O=C(COC(=O)COc1ccc(Cl)cc1Cl)Nc1cccnc1Cl | 105 | 0 | -6 | -1 | 137* | 103 | 2 | 102
Cc1ccc(C(=O)OCC(=O)N2CCCC2)cc1 | 97 | · | · | -3 | 96 | · | · | ·
Cc1ccc(/C([O-])=C(/C(=S)NCc2ccco2)[n+]2ccccc2)cc1 | 100 | 0 | · | 2 | 100 | · | · | ·
COc1cccc2sc(N(CCCN(C)C)C(=O)c3ccc(S(=O)(=O)N4CCCc5ccccc54)cc3)nc12 | 187* | · | · | 38* | 110 | 172 | 39 | 107
SMILES | MEKK2 WT-MEK5 | Arbovirus anti | Pf gamet viab | MEKK2mut PB1 HTS | MEKK3 PB1 HTS | MEKK2wt confirm | MEKK2mut confirm | MEKK3-MEK5 inh
CCCCOc1ccc(N(CC(=O)NCc2ccccc2)C(=O)c2csnn2)cc1 | 94 | · | · | -1 | 101 | · | · | ·
CCOc1ccc(-n2c(=S)sc3c(=O)[nH]c(SCC(=O)NC(C)CC)nc32)cc1 (centres undefined) | 100 | 7 | · | 2 | 103 | · | · | ·
COc1ccc(OCC(=O)N/N=C/c2ccc(N(C)C)cc2)cc1 | 103 | 1 | -6 | -2 | 101 | · | · | ·
COc1ccc(/C=N/NC(=O)c2ccc(O)cc2)cc1CN1CCCc2ccccc21 | 44*[inhibitor] | -22 | · | 24 | 97 | 88 | -9 | 103
Cc1[nH]c2c(ccc3ccccc32)c1C1C(CCN)C1(C)C (centres undefined) | 208* | -42 | 14 | 37 | 107 | 166 | 41 | 108
Cc1c2cnn(CC(=O)NCCCN3CCCCC3)c(=O)c2c(C)n1Cc1ccccc1 | 137* | · | · | 22 | 101 | 128 | 20 | 98
CSc1cccc(NC(=O)CCCNC(=O)c2ccc(Cl)cc2)c1 | 112 | · | · | 9 | 105 | · | · | ·
O=c1[nH]ncc(NCc2ccc(Cl)cc2)c1Cl | 107 | -4 | -8 | 0 | 132* | 99 | -4 | 101
Cc1cc(C)c2nc(C)cc(N/N=C/c3ccc(O)cc3)c2c1 | 237* | · | -17 | 119* | 115 | 244* | 102* | 111
Cn1c(/C=C(\C#N)C(N)=S)ccc1-c1ccc(Br)cc1 | 62*[inhibitor] | -13 | -2 | -6 | 86 | 74 | -16 | 100
FC(F)(F)c1cccc(CNC2c3ccccc3-c3ccccc32)c1 | 106 | · | · | 2 | 107 | · | · | ·
C#CCOCCOCCOCCNc1nc(N2CCN(C(=O)[C@H]([C@@H](C)CC)n3cc([C@@H](N)CC(C)C)nn3)CC2)nc(N2CCN(C(=O)[C@H](Cc3cc4ccccc4[nH]3)n3cc([C@@H](N)C(C)CC)nn3)CC2)n1 (some centres undefined) | 184* | · | · | 37* | 61 | 227* | 90* | 106
Cc1ccc2nsnc2c1NC(=O)c1cccc([N+](=O)[O-])c1 | 110 | -21 | · | 1 | 134* | 93 | -3 | 93
